Source: PubChem (National Center for Advancing Translational Sciences (NCATS))
Six1-Eya2 inh – qHTS Assay for Inhibitors of the Six1/Eya2 Interaction; Homeobox protein SIX1 (Homo sapiens) + Protein phosphatase EYA2 (Homo sapiens), …; AlphaScreen GST-Six1/His-Eya2 binding, biochemical; hits give low values; activity change, % (no concentration beside the values); actives 0.56% (n = 360,000); AID 651725, 2012; in the data active means activity change below about -65%; inconclusive means mostly about -30% to -63%
Target sequence (O00167 whole entry, looked up): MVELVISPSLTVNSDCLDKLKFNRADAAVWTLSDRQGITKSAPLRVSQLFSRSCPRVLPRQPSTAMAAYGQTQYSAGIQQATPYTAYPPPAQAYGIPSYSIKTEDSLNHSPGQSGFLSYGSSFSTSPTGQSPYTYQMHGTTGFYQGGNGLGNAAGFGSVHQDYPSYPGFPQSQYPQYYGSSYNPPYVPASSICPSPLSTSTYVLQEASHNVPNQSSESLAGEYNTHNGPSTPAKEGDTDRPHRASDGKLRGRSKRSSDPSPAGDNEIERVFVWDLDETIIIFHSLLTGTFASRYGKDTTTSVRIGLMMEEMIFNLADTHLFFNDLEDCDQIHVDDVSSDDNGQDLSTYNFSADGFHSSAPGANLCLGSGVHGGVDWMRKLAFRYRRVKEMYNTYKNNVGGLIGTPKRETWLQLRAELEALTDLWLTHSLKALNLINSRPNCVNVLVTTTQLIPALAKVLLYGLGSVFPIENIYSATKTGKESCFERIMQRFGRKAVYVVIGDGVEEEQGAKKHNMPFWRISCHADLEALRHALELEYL
Target sequence (Q15475 whole entry, looked up): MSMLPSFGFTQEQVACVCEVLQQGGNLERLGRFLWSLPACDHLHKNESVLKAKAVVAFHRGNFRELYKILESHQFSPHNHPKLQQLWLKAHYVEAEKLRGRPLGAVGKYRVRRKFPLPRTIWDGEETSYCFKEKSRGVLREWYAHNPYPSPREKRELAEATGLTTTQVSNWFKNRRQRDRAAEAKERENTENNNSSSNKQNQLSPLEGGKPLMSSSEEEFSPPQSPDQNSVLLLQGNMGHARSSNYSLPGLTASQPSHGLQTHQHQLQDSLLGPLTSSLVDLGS
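Compounds are tested against tagged Six1 and Eya2 proteins bridged by glutathione donor and nickel acceptor beads; after a one-hour incubation at 37 °C without light, AlphaScreen emission is recorded.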
CtBP-E1A inh – qHTS Assay for Inhibitors of the CtBP/E1A Interaction; AlphaScreen GST-E1A/His-CtBP binding, 1536-well; hits give low values; activity change, % (test concentration not listed); actives 0.49% (n = 340,000); in the data active means activity change below about -65%; inconclusive means mostly about -30% to -63%
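AlphaScreen with 125 nM GST-E1A and 125 nM His-CtBP (5X stocks) in Tris pH 8.0, 300 mM NaCl, BSA, Tween 20, TCEP. Compounds preincubated 2 h at 37 deg C, then glutathione donor/nickel acceptor beads added for 1 h at 37 deg C in dark.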
TDP1 cell noCPT – qHTS for Inhibitors of human tyrosyl-DNA phosphodiesterase 1 (TDP1): qHTS in cells in absence of CPT. DT40 Tdp1-/- hTDP1 cells, no CPT, ATP luminescence, 48 h. Potency, µM (highest dose often 46.2 µM), for inactives: at the top dose activity change, negative = growth inhibition, hits mostly inhibitors. actives 15% (n = 420,000); further: potency means the concentration at half of the fitted maximal effect; nearly all actives have a fitted effect of over 55% in size
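A cellular qHTS used chicken DT40 cells lacking endogenous Tdp1 but carrying stably transfected human TDP1. Compounds were applied without camptothecin, and cell growth kinetics were judged by ATP-dependent luminescence after ≥48 hr.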
TDP1 block – qHTS Assay for Inhibitors of Tyrosyl-DNA Phosphodiesterase (TDP1); recombinant TDP1, AlphaScreen DNA substrate cleavage; Potency, µM (titrated, usually from 130 µM), for inactives: top-dose activity change, negative = inhibition, hits mostly inhibitors; actives 0.28% (n = 350,000); AID 485290, 2010; further: potency means the concentration at half of the fitted maximal effect; nearly all actives have a fitted effect of over 40% in size
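Tdp1 1 nM final; 15 min RT w/ cpd; substrate 15 nM, 5 min; beads 10 ug/ml, 10 min; AlphaScreen read. Neg ctrl: no enzyme.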
IL1B secr inh – qHTS for Inhibitors of Inflammasome Signaling: IL-1-beta AlphaLISA Primary Screen. THP-1 LPS/ATP IL-1B secretion, AlphaLISA, 16 h; hits give low values. activity change, % at 57.5 µM. actives 4.7% (n = 360,000). AID 743279, 2014; in the data active means activity change below about -50%; inconclusive means mostly about -30% to -49%
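THP-1 cells pretreated 1 hr with compounds (up to 57.5 uM final), then stimulated with LPS (250 ng/mL final) plus ATP (1.25 mM final); secreted IL-1B measured by AlphaLISA after 16 hr, decreased signal indicating inhibition.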
TDP1 cell CPT – qHTS for Inhibitors of human tyrosyl-DNA phosphodiesterase 1 (TDP1): qHTS in cells in presence of CPT; chicken DT40 Tdp1-/-;hTDP1 cells + 20 nM CPT, ATP luminescence, 48 h; Potency, µM (doses to about 46.2 µM), for inactives: top-dose activity change, negative = growth inhibition, most hits filed as inhibitors; actives 12% (n = 420,000); AID 686979, 2013; further: potency means the concentration at half of the fitted maximal effect; nearly all actives have a fitted effect of over 55% in size
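Chicken DT40 Tdp1-/- cells complemented with human TDP1, 400 cells/well, exposed to compounds plus 20 nM camptothecin for at least 48 h at 37 C; viability read as ATP content by CellTiter-Glo luminescence.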
* marks the source's active call; other numbers are inactive results; i = inactive; ? = inconclusive; / = no result shown; [ ] = remark or other dose. An excerpt weighted towards active compounds, which were near 18% of everything screened. Unless noted, the call rests on the fitted dose curve; in most records, active means well fitted curve in the direction sought with a large enough effect; inconclusive means small, poorly fitted or top-dose-only effect, or another doubt; inactive means no such curve, though single readings can be large; an effect the other way counts as inactive or inconclusive. On the % scale 0 is the no-effect control and ±100 the full control effect.

SMILES	Six1-Eya2 inh	CtBP-E1A inh	TDP1 cell noCPT	TDP1 block	IL1B secr inh	TDP1 cell CPT
COc1cc2c(NC3CCN(C)CC3)nc(N3CCCN(C)CC3)nc2cc1O	/	/	-20%	/	/	13%
CCOC(=O)N1CCN(c2c(F)cc3[nH]c(=S)[nH]c3c2Br)CC1	-1	-7	18µM*	13%	27	?
Oc1ccc(C(=S)N2CCCCCC2)cc1	3	-6	-3%	4%	3	-17%
CN(C[C@@H](CC1CCCCC1)N(C[C@H](Cc1ccccc1)N(CCc1ccccc1)N=O)N=O)N=O	-9	-3	?	5%	2	23µM*
O=C(Nc1cccc(S(=O)(=O)N2CCCCC2)c1)C1CCCN1S(=O)(=O)c1ccccc1F (stereo not drawn)	-5	-7	?	1%	-11	?
CCCC1=C(C(=O)OCC)C(c2c(C)nn(-c3ccccc3)c2Cl)C(C#N)=C(N)O1 (stereo not drawn)	0	4	21µM*	8%	8	?
COC(=O)c1ccccc1C(=O)N1CC(O)CO1 (stereo not drawn)	10	8	3%	/	41	10%
O=C(COC(=O)COc1ccc(Br)cc1)NC1CCCC1	8	-1	14%	0%	10	-2%
COc1ccc(C(CNC(=O)c2cc(C)oc2C)N2CCOCC2)cc1 (stereo not drawn)	-10	-27	?	0%	-4	?
N#Cc1c(-c2ccccc2)c(-c2ccccc2)nn(CC(=O)NNC(=O)Nc2ccc(Cl)cc2)c1=O	-16	-12	23µM*	10%	/	?
CCN(c1ncnc2c1cnn2-c1cc(Cl)ccc1C)C1CCCCC1	/	/	15µM*	8%	/	15µM*
COc1cccc(C(C)(O)c2nc(-c3cc4ccccc4o3)cs2)c1 (stereo not drawn)	-2	2	23µM*	/	62	16µM*
O=C(O)c1ccc2oc(=O)n(Cc3ccccc3)c2c1	/	/	-7%	-4%	/	-7%
Nc1ccc2nc3c(=O)n(CCc4ccccc4)c(=O)[nH]c3nc2c1	?	-23	?	-1%	/	-8%
CCCCCCCCCC(=O)N/N=C(\C)c1cccnc1	23	32	?	-2%	2	?
CCc1nc2c(OCCc3cccc(OC)c3)cccn2c1N(C=O)Cc1ccc(OC)cc1	-1	-11	?	/	-13	18µM*
COc1ccc(-n2nnnc2C2CCN(S(=O)(=O)c3ccc(NC(C)=O)cc3)CC2)cc1	/	/	4.6µM*	0%	/	5.8µM*
COc1ncnc2c1ncn2CCCNCC(c1ccccc1)c1ccccc1	-13	5	18µM*	/	15	23µM*
CCOc1ccc(C(=O)Nc2ccc(N3CCN(S(C)(=O)=O)CC3)cc2)cc1[N+](=O)[O-]	21	/	-8%	-1%	-3	-16%
O=C(Nc1cccc(F)c1)N1CCCC2(CCN(C(=O)c3ccncc3)CC2)C1	/	/	0.15µM*	/	/	0.13µM*
CN1CCC(=NNC(=O)CN(c2cccc([N+](=O)[O-])c2)S(=O)(=O)c2ccccc2)CC1	-22	0	-19%	2%[0.0935 µM]	-20	-13%
CCOC(=O)C1CCN(C(=O)c2ccc(OCC(=O)Nc3cccc(C(F)(F)F)c3)cc2)CC1	8	-2	?	2%	0	?
Cc1cc2cc(CN(Cc3cccs3)C(=S)NCC3CCCO3)c(=O)[nH]c2cc1C (stereo not drawn)	-24	-6	?	11%	-66*	?
Cc1ccccc1NC(=S)N(CCN(C)C)C(C)c1ccccn1 (stereo not drawn)	-65*	-72*	-19%	0%	0	-5%
COc1cc(-c2cc(NC=O)c3ncc(-c4ccc(F)cc4)n3c2)cc(OC)c1OC	-5	0	?	/	-24	?
SMILES	Six1-Eya2 inh	CtBP-E1A inh	TDP1 cell noCPT	TDP1 block	IL1B secr inh	TDP1 cell CPT
CN(CC(=O)Nc1ccc(Cl)c(C(F)(F)F)c1)C(=O)c1cccs1	-8	4	16µM*	-13%	?	?
CC(C)C[C@@H](C(=O)NC1CC1)N1C(=O)N2CCc3c([nH]c4ccccc34)[C@@]2(C)C1=O	-4	-3	?	/	9	?
O=S1(=O)c2ccccc2N(Cc2ccc(Cl)cc2)c2ccccc21	/	/	?	2%	/	?
COc1cccc(NC2=C(NCCO)C(=O)c3ccccc3C2=O)c1	?	?	?	/	-74*	?
Cc1cnc(-n2ncc(C(=O)NCc3ccccn3)c2C2CC2)nc1-c1cccs1	/	/	-19%	/	/	6%[9.04 µM]
CCN(Cc1ccncc1)Cc1ccc2c(c1)CN(C(=O)c1ccc(C#CC(C)(C)O)o1)CCO2	/	/	?	/	/	4%[9.04 µM]
Cc1cccc(NS(=O)(=O)c2cc(C(=O)NCc3ccccn3)ccc2C)c1	3	-3	-20%	4%	i	-14%
Cn1nc(C(=O)Nc2cc(Cl)ccc2N2CCCC2)c2ccccc2c1=O	0	-7	?	6%	30	?
COc1ccc2[nH]c3c(c2c1)CCN1C(=O)N([C@@H](C)C(=O)NCc2ccccc2OC)C(=O)[C@]31C	-14	-5	?	/	-8	?
O=S(=O)(N=C(NS(=O)(=O)c1ccc(Cl)cc1)c1ccccc1)c1ccc(Cl)cc1	8	14	0%	4%	5	16%
COc1ccc(-c2c[n+](CC(=O)c3ccccc3)c3n2CCCCC3)cc1	-3	/	4.1µM*	0%	?	7.3µM*
COCCSc1ccccc1C(=O)Nc1cc(C)ccn1	19	4	23µM*	3%	10	?
O=C(c1ccccc1)N1CCCCC(Cl)C1=O (stereo not drawn)	-2	/	-10%	5%	6	3%
